Experiments:
Assay in all cases: log2 ratio of Biotin-Ahx-Ub-VS probe labelling (fragment/DMSO); higher = less target engagement (more negative = stronger competition), active = hit call of the paper (q ≤ 0.05, log2 ratio ≤ -1)
Conditions in all cases: compound concentration: 200 uM; treatment time: 3 h
USP16 = USP16 (UniProt Q9Y5T5)
Outline: (§1)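 Labelled DUBs from HEK293T lysate were NeutrAvidin-enriched, digested with LysC and trypsin, and run by diaPASEF LC-MS/MS. Before that, each 495 µg sample in Tris/CHAPS/IGEPAL buffer with protease inhibitors was treated in triplicate with fragment at 200 µM or vehicle for 3 h, then with Biotin-Ahx-Ub-VS at 0.5 µM final for 1 h. Values are average log2 ratios of fragment over vehicle by unpaired t-test, based on global-median-normalised Spectronaut label-free quantities from proteins with ≥2 unique peptides.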

USP19 = target: T1, USP19 (UniProt O94966)
T1 sequence (whole entry): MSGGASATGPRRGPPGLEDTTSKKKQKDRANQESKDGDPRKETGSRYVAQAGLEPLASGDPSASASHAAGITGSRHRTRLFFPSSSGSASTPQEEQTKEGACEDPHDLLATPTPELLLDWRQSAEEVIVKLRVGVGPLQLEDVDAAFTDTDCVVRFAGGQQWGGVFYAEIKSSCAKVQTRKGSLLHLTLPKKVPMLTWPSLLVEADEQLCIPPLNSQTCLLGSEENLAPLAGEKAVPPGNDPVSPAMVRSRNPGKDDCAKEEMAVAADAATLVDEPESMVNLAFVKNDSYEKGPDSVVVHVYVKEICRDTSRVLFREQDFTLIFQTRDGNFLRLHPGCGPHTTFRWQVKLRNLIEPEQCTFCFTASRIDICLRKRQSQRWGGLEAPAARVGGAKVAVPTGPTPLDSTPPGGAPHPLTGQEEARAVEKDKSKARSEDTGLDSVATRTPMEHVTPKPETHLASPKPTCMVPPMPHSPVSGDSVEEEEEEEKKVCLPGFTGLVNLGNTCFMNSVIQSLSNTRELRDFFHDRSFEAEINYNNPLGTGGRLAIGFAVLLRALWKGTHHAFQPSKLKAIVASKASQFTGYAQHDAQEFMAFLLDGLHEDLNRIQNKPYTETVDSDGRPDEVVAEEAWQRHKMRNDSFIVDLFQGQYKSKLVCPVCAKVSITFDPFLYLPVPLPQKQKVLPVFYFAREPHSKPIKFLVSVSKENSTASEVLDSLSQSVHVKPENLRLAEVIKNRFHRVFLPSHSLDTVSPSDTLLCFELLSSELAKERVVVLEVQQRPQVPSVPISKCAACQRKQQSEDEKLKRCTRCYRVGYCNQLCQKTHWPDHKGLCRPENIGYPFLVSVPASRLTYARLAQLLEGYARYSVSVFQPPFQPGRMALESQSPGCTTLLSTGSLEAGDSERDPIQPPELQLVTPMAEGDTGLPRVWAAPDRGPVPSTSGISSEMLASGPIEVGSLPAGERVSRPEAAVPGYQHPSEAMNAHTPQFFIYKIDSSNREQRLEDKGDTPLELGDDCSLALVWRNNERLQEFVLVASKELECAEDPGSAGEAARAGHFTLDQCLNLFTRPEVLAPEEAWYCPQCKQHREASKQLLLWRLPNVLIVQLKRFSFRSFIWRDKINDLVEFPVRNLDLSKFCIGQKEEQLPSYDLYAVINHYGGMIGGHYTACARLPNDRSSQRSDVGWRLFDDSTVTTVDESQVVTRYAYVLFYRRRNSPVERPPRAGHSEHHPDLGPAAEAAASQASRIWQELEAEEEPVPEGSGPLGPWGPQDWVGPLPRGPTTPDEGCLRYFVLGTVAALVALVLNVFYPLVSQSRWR
Outline: as §1

USP24 = USP24 (UniProt Q9UPU5)
Outline: as §1

USP25 = target: T2, USP25 (UniProt Q9UHP3)
T2 sequence (whole entry): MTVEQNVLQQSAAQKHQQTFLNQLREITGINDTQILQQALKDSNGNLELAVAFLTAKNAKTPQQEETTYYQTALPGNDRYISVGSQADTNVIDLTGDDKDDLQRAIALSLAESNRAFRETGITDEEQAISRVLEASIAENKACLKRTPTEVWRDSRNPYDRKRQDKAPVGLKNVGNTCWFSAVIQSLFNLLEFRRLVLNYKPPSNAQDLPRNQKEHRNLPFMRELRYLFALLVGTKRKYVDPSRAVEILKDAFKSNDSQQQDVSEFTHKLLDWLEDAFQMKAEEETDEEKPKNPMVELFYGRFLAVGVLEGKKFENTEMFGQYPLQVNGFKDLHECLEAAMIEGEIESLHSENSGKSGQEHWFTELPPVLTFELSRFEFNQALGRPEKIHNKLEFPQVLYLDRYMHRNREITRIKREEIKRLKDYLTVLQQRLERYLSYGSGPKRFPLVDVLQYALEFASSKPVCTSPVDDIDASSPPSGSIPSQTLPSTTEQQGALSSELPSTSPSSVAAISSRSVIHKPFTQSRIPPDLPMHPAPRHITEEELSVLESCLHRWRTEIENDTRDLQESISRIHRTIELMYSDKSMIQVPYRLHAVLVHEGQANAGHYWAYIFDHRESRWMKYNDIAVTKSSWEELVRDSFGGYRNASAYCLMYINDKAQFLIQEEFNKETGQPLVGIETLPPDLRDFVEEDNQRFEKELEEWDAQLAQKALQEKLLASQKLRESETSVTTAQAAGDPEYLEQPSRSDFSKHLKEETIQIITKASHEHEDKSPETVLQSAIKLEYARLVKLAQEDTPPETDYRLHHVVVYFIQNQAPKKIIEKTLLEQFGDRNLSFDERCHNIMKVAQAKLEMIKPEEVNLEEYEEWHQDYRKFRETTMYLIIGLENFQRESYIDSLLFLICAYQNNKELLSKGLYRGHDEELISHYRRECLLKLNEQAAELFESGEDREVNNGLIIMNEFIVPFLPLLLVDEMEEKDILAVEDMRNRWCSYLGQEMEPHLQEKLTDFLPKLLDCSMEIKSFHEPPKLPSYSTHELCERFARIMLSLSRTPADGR
Outline: as §1

USP28 = target: T3, USP28 (UniProt Q96RU2)
T3 sequence (whole entry): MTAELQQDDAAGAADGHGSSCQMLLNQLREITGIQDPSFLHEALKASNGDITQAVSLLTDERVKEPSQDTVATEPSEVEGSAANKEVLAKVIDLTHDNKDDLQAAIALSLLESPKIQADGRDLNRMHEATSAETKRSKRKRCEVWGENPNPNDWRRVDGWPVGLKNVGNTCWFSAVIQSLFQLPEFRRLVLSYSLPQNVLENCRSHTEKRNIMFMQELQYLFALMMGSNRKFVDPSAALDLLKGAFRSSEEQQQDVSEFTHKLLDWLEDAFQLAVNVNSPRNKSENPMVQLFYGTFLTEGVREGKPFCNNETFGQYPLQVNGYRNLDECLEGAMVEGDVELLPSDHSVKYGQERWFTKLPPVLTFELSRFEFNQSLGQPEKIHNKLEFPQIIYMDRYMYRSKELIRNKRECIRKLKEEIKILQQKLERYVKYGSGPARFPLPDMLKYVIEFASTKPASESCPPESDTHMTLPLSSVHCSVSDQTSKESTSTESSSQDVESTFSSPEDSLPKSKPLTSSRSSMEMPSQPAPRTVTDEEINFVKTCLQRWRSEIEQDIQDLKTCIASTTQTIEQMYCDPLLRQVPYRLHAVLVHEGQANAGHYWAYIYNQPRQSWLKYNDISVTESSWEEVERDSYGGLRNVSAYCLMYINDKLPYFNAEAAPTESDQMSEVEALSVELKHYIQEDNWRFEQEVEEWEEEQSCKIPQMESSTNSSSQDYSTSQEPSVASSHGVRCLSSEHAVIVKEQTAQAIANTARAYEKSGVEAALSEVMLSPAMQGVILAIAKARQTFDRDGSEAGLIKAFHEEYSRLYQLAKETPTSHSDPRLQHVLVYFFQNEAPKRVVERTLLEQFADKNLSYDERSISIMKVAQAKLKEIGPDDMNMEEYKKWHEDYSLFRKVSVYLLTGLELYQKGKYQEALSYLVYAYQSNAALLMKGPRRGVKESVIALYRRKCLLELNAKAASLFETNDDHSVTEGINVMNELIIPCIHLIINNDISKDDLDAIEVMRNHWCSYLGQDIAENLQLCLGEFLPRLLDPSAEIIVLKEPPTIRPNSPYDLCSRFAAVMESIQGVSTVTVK
Outline: as §1

Measured: log2 ratio of Biotin-Ahx-Ub-VS probe labelling

Sequence of USP24 (Q9UPU5 whole entry): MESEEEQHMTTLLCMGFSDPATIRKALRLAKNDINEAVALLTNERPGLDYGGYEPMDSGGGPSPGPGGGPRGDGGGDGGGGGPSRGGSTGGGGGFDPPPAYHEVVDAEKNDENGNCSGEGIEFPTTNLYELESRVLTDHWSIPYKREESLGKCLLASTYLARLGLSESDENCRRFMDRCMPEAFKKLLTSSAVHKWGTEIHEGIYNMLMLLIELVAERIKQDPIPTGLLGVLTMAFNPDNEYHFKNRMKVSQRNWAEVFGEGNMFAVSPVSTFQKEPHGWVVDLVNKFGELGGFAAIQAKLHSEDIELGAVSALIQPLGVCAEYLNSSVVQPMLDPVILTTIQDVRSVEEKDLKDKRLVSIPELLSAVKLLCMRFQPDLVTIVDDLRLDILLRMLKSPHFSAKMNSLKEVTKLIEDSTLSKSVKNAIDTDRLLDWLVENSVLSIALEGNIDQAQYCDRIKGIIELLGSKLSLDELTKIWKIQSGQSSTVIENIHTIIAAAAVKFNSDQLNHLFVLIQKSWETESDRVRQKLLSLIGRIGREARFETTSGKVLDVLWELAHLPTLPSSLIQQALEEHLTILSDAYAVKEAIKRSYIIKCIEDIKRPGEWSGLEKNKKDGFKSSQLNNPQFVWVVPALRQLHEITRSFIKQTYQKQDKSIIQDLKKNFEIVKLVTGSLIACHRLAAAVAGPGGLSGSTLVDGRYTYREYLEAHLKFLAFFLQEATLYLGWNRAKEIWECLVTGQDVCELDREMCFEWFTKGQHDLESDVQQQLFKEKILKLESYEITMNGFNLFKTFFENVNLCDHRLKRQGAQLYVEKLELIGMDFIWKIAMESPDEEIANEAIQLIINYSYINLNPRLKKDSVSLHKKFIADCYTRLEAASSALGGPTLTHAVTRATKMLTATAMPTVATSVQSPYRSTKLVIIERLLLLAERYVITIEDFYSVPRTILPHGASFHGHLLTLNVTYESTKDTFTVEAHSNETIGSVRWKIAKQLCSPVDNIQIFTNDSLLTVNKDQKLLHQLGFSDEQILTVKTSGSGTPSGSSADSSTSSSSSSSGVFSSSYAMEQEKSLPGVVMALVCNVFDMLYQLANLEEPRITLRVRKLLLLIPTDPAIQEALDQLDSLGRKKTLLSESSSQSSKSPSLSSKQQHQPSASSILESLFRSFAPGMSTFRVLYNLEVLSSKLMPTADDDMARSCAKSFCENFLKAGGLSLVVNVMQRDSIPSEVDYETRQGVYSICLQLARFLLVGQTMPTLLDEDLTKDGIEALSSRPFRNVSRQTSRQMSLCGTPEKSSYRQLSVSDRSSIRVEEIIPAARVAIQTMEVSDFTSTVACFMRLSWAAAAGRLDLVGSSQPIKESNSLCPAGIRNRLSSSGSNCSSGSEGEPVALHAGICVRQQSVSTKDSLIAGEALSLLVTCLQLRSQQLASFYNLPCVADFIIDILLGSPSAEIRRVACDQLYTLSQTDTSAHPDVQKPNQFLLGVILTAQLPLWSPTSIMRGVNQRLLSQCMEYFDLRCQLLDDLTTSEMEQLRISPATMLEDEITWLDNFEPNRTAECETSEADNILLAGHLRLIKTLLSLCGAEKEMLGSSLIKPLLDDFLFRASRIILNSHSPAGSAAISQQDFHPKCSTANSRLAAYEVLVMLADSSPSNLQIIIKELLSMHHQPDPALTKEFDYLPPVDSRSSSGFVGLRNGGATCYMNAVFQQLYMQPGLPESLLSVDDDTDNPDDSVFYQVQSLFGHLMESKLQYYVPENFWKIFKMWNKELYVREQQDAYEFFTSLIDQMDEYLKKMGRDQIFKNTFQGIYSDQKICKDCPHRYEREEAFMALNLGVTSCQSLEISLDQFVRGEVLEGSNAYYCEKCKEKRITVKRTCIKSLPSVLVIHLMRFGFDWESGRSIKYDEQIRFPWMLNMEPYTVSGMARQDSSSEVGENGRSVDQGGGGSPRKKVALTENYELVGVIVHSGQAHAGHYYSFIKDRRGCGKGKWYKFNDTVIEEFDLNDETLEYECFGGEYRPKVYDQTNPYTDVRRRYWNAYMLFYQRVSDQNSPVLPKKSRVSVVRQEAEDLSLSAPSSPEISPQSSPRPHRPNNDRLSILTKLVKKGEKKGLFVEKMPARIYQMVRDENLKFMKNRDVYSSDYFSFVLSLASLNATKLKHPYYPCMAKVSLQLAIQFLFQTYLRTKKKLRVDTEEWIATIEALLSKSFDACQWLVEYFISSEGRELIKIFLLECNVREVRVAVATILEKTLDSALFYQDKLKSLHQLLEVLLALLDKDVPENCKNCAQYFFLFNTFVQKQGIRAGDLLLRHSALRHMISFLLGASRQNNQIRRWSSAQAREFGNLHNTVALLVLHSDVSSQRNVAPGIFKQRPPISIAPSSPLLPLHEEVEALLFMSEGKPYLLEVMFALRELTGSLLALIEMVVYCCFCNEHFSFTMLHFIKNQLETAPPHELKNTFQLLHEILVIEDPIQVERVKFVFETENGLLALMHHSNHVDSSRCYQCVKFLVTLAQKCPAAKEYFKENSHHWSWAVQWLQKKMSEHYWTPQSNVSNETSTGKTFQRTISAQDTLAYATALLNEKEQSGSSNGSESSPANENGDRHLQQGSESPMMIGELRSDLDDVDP
Sequence of USP16 (Q9Y5T5 whole entry, looked up, the tested form may be a part): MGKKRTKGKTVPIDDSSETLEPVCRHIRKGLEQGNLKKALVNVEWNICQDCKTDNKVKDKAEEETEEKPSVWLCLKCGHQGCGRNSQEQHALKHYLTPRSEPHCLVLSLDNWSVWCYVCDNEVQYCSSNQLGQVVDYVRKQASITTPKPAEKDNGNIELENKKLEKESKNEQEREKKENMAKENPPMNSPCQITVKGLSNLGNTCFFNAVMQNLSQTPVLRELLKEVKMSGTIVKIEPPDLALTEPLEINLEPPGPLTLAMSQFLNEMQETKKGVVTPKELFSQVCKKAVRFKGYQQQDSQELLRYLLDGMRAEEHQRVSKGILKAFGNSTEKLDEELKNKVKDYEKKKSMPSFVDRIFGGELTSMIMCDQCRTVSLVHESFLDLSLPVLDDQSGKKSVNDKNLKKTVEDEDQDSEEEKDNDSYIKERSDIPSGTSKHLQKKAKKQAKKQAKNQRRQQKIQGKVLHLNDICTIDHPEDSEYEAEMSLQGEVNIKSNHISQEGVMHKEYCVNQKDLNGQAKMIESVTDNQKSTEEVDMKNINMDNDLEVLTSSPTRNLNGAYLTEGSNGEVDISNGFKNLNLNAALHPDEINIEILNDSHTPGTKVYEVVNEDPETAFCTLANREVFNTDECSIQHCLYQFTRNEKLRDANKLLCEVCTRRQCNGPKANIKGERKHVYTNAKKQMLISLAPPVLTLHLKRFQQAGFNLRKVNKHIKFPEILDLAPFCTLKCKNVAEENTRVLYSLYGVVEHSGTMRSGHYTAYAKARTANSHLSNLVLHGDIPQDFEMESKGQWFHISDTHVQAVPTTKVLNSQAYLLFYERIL

CC(C)n1nccc1NC(=O)CCl
inactive: USP16 -0.153 | USP19 -0.0967 | USP24 -0.207 | USP25 -0.514 | USP28 -0.651
